Here are results for 96 compounds from paper PMC4336329 (PLoS ONE, 2015).

Screen size: about 310,000 compounds; about 14,000 (4.5%) showed an effect of 50% or more. The effect is printed as a negative number. Shown is part of a subset that was picked to be rich in strong results.
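Also: peak tail current of the secondary pulse compared with the same well before compound.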

The assay deals with human ether-à-go-go-related gene (hERG) potassium channel (human, UniProt Q12809). Nature of the assay: primary screen, population patch clamp on CHO cells stably expressing hERG; higher = less effect of the substance.
Sequence of human ether-à-go-go-related gene (hERG) potassium channel (Q12809 whole entry, looked up): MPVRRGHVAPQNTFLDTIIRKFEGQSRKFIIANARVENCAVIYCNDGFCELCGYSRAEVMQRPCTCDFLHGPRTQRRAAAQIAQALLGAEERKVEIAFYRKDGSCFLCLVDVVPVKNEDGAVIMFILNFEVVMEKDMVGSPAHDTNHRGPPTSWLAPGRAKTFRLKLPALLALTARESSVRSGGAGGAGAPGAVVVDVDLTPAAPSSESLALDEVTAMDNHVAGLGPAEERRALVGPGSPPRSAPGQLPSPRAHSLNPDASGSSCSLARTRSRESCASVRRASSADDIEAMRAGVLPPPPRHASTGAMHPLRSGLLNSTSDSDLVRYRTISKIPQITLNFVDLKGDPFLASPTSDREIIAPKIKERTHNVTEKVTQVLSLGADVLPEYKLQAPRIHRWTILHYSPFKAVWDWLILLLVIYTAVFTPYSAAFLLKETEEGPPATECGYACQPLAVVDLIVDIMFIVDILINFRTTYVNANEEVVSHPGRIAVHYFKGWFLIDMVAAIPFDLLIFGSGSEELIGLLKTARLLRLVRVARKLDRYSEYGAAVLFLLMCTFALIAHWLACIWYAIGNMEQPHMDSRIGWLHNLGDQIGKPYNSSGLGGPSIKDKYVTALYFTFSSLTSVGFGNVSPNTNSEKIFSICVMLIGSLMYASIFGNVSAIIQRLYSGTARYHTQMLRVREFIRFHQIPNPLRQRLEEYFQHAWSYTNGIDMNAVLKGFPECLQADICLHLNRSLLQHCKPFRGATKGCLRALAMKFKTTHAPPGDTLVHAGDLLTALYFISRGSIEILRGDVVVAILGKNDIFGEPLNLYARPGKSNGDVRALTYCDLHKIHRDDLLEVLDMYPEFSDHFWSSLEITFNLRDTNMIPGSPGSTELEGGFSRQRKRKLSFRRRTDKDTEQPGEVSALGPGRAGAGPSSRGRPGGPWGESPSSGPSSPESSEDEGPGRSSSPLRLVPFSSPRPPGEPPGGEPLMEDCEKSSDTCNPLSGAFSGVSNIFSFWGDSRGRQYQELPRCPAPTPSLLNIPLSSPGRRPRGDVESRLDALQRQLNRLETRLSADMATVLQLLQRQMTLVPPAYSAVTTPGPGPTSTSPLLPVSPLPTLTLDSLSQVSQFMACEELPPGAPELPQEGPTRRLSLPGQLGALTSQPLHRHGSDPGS
Regarding `Nc1nc2c(ncn2C2C[C@H](O)[C@@H](CO)O2)c(=O)[nH]1` (stereo partly drawn), the “hERG current change (%, negative = inhibition) at 10uM” value is reported as 14.4%. For `O=C1CC2CS(=O)(=O)CC2N1c1ccc(Cl)cc1Cl` (stereo not drawn) the value was 5.75%; for `NC(=O)N/N=C/C=C/c1ccc(F)cc1`, 8.5%; for `CCOc1ccc(OCCC(=O)OCC(=O)NC2CCCCC2)cc1`, 11.4%. Under `O=C(CCC(=O)Nc1ccc(F)cc1)N/N=C/c1cccnc1` stands 17.8%; under `CCOC(=O)c1cnc(-n2nc(C)cc2C)nc1NCCO`, 10.5%. Regarding `Cc1cccc(OC(C)C(=O)Nc2ccccc2C(=O)N2CCCCC2)c1` (stereo not drawn), the “hERG current change (%, negative = inhibition) at 10uM” value is on record as -0.472%. For `O=C(Cc1ccc(Cl)cc1)NCCN1CCN(C(=O)Cc2ccc(Cl)cc2)CC1` the value was -53.4%; for `CC(=O)c1ccc(-c2ccc(C(=O)NC3CC(C)(C)NC(C)(C)C3)o2)cc1`, -122%. For `Cc1ccc(-c2[nH]c3ccccc3c2SCCN)cc1` the value was -27.6%. For `Cl.O=C(CCN1CCc2ccccc2C1)c1ccc2c(c1)OCCO2` the value was -32.2%; for `CCOC(=O)N1CCN(CC(O)COc2cc(C)ccc2C(C)C)CC1.Cl` (stereo not drawn), -26.8%; for `CC1CCc2c(sc3nc(C4CC4)nc(N4CCN(C(=O)c5ccco5)CC4)c23)C1` (stereo not drawn), -19.2%. As to `CCOc1ccc(-c2nnc(SCC(=O)N3CCOCC3)o2)cc1`, the “hERG current change (%, negative = inhibition) at 10uM” value is recorded as 2.8%. Under `Cc1ccccc1Nc1nnc(C)c(=O)[nH]1` stands -11.3%. Under `Cc1ccc2nc3c(cc(C(=O)NCCc4ccccc4)c(=N)n3CCN3CCOCC3)c(=O)n2c1` stands -76.7%. Under `CC(=O)c1ccc2c(c1)OCCOCCOCCO2` stands 8.76%. For the compound `Cc1cccc(CSc2nc3c(cc2C#N)CCC3)c1`, the “hERG current change (%, negative = inhibition) at 10uM” value came to 13.7%.

With `O=C1C2CCCCN2C(=O)N1CCN1CCN(c2ccc([N+](=O)[O-])cc2)CC1` (stereo not drawn), the “hERG current change (%, negative = inhibition) at 10uM” value is -71.5%. Under `COc1ccc(CCC(C)N2CCC(Oc3ccc(C(=O)N4CCCC4)cc3)CC2)cc1` (stereo not drawn) stands -65.4%; under `COc1ccc(C(=O)NC(C)C2CC3CCC2C3)cc1` (stereo not drawn), 2.42%.

As for `CC1(C)C(c2cccs2)=[N+]([O-])C2(CCCCC/C2=N\O)N1O` (stereo not drawn), the “hERG current change (%, negative = inhibition) at 10uM” value is reported as 18.5%.

For `COc1ccccc1C(=O)NNC(=O)c1ccc(C)cc1`, the “hERG current change (%, negative = inhibition) at 10uM” value is reported as 9.24%. Under `CCCc1nnc(NC(=O)CCC(=O)NCc2ccccc2OC)s1` stands 21.4%.

As to `FC(F)Oc1ccc(-n2cc(-c3ccc(Cl)cc3)[n+]3c2CCCCC3)cc1.[Br-]`, the “hERG current change (%, negative = inhibition) at 10uM” value is listed as -78.3%. Under `O=C(CCc1nnc2ccc(NCc3ccc(F)cc3)nn12)NC1CCCC1` stands -0.461%. Under `Cc1sc2nc(SCc3ccccc3)n(Cc3ccco3)c(=O)c2c1C` stands -2.09%. Under `CCCC(=O)N1CCN(c2ccc(NC(=O)c3cc4ccccc4o3)cc2Cl)CC1` stands -56.8%; under `Cc1c(C)c2cc(Cl)c(O)c(CN3CCCC(C)C3)c2oc1=O` (stereo not drawn), 8.5%. Take `COc1ccc(C(=O)NC2CC3CCCC(C2)N3Cc2ccccc2)c(OC)c1` (stereo not drawn): the “hERG current change (%, negative = inhibition) at 10uM” value amounted to -26.5%. For `CCn1cc(CN2CCC(n3nccc3NC(=O)c3cccc(F)c3)CC2)c(C)n1` the value was -2.72%. Under `CCOC(=O)C(CC(=O)Nc1nc(C(C)=O)c(C)s1)C(C)c1ccccc1` (stereo not drawn) stands 2.61%; under `CCc1cccc(Nc2cc(C)nc3nc(C)nn23)c1`, -25.3%. For `Oc1ccc(-c2cccc(-c3ccc(O)cc3)n2)cc1` the value was 15.5%. Turning to `CCCNCc1cc(Br)ccc1OCC(=O)NCCc1ccccc1`, the “hERG current change (%, negative = inhibition) at 10uM” value is -63.5%. For `Cc1ccc([N+](=O)[O-])c(NC(=O)COC(=O)C2CC3CCCC(C2)C3=O)c1C` (stereo not drawn) the value was 13.8%; for `COCc1cc(C)nc2sc(C(=O)Nc3ccc(OC)cc3)c(N)c12`, 12.5%; for `Cc1ccc2c(c1)C(c1ccccc1)N(C(=O)c1ccccc1)CC(=O)N2` (stereo not drawn), -7.17%. In the case of `Clc1ccc(SCCn2ccnc2)cc1`, the “hERG current change (%, negative = inhibition) at 10uM” value is reported as -1.48%. Under `CCOC(=O)C(=O)NN=C(c1ccccc1)c1ccccc1` stands 9.79%; under `Cc1cc(S(=O)(=O)n2cnc3cc([N+](=O)[O-])ccc32)ccc1Cl`, -2.69%; under `COc1ccc2nc(C)cc(N3CC(C)OC(C)C3)c2c1` (stereo not drawn), -49.6%.

For `COc1cc(CNC(C)c2ccccc2)c(Br)cc1OCC(N)=O` (stereo not drawn), the “hERG current change (%, negative = inhibition) at 10uM” value is given as -17.2%. For `CN(C)c1ccc(C(c2ccc(N(C)C)cc2)c2ccc([N+](=O)[O-])cc2)cc1`, the “hERG current change (%, negative = inhibition) at 10uM” value is 3.74%.

As to `COC(=O)[C@@H]1[C@H]2C[C@H]3c4[nH]c5ccccc5c4CCN3C[C@@H]2CC[C@@H]1O.Cl`, the “hERG current change (%, negative = inhibition) at 10uM” value is listed as -22%. In the case of `CCOC(=O)C1CCN(C(=O)COc2ccc(N(C)S(=O)(=O)c3ccc(OCC)cc3)cc2)CC1`, the “hERG current change (%, negative = inhibition) at 10uM” value is reported as -4.08%. With `O=C(CN(C1CCCCC1)S(=O)(=O)c1ccc(Cl)cc1)N1CCOCC1`, the “hERG current change (%, negative = inhibition) at 10uM” value was -59.5%.

`CC(C)c1ccc(NC(=O)C(c2ccccc2)N2CCOCC2)cc1` (stereo not drawn): the “hERG current change (%, negative = inhibition) at 10uM” value is -12.2%. For `CN(C)c1ccc(S(=O)(=O)N2CCCCC2)cc1NC(=O)CCNC(=O)c1ccc(Cl)cc1` the value was -27.4%. For `O=C(/C=C/c1cccc(F)c1)N1CCc2ccccc21` the value was 4.51%; for `CC(=O)c1cn(-c2ccc(Cl)cc2)c(=O)n(Cc2ccc(Br)cc2)c1=O`, -11.9%; for `NC(=O)c1ccc(NC(=O)CSc2nnc(-c3ccc4c(c3)OCO4)o2)cc1`, 2.05%. Under `CCc1ccc2nc(N(CCCN(C)C)C(=O)c3ccc(S(=O)(=O)N4CCCC4)cc3)sc2c1.Cl` stands -67.7%. Consider `N#Cc1cccc(S(=O)(=O)NCC(=O)NCc2ccc3c(c2)OCO3)c1`, for which the “hERG current change (%, negative = inhibition) at 10uM” value turned out to be 5.51%. With `COc1ccc(C(=O)NC(Cc2c[nH]c3ccccc23)C(=O)O)cc1` (stereo not drawn), the “hERG current change (%, negative = inhibition) at 10uM” value is 12.4%. For `CCOc1cccc(CN(C)CC2CCCN(CCc3ccc(Cl)cc3)C2)c1O` (stereo not drawn) the value was -69.7%; for `COc1ccccc1-[n+]1c(C)cc(/C=C2\Sc3ccccc3N2C)cc1C.[I-]`, -69.6%. `O=C(Cc1ccc(Cl)cc1)Nc1ccc(CN2CCCCC2)cc1`: the “hERG current change (%, negative = inhibition) at 10uM” value was -64.9%. For `Cc1ccc(C)c(NC(=O)NCCN2CCCCC2)c1` the value was -15.1%; for `COc1ccc(C2c3cc(OC)c(OC)cc3CCN2C(=O)c2ccccc2)cc1OC` (stereo not drawn), 2.95%. Under `CC(NC(=O)/C=C/c1ccco1)c1nc2ccccc2n1Cc1c(Cl)cccc1Cl` (stereo not drawn) stands -11%. For `COc1ccc(Cl)cc1NC(=S)NCc1cccnc1` the value was -15.3%; for `COc1cccc(C2c3[nH]c4ccccc4c3C[C@H]3C(=O)N(CCCCCO)CC(=O)N23)c1` (stereo partly drawn), -64.9%; for `COc1ccc(NC(=O)c2ccccc2Oc2ccccc2)c(OC)c1`, 1.42%. Regarding `COC(=O)C(C)n1cnc2c(nnn2-c2ccc(C)cc2)c1=O` (stereo not drawn), the “hERG current change (%, negative = inhibition) at 10uM” value is -10.6%. Consider `COc1cc2c(cc1OC)CN(C(=S)Nc1ccccc1)CC2`, for which the “hERG current change (%, negative = inhibition) at 10uM” value is given as -7.19%.

In the case of `CCc1ccc(OCC(=O)Nc2ccc(S(=O)(=O)N3CCCC3)cc2)c(Br)c1`, the “hERG current change (%, negative = inhibition) at 10uM” value was -4.25%. Under `CC(=O)c1ccc(N2CCN(C(=S)NCCCN(C)C)CC2)cc1` stands 2.47%. Under `N#CC1(NC(=O)CN2C(=O)NC(c3ccccc3)(c3ccccc3)C2=O)CCCC1` stands -55%. Under `COc1ccc(NC(=O)/C(=C\c2ccccc2)NC(=O)c2ccco2)cc1` stands 0.0276%; under `CCCN(CCC)Cc1c(C(=O)N/N=C/c2ccsc2)nnn1-c1nonc1N`, -14.6%.

For `O=C(CSc1nnc(SCc2ccccc2)s1)N/N=C/c1ccc(Cl)cc1Cl`, the “hERG current change (%, negative = inhibition) at 10uM” value is reported as -5.88%. Take `CCc1cccc(NC(=O)C2CCCN2S(=O)(=O)c2cccc3cccnc23)c1` (stereo not drawn): the “hERG current change (%, negative = inhibition) at 10uM” value is reported as -10.4%. For `CN(C)C1=NC[C@H](Cc2ccccc2)N1CC1CCCCCC1` the value was -27.8%; for `CCOc1cc2c(Cl)ncnc2c(OCC)c1OCC`, 23.3%; for `Cc1ccc2cc3c(NS(=O)(=O)c4cccc5nonc45)nn(CC(C)C)c3nc2c1`, 9.9%.

Turning to `CCOC(=O)N1CCN(c2c(NCCCOC(C)C)c(=O)c2=O)CC1`, the “hERG current change (%, negative = inhibition) at 10uM” value is recorded as -19.7%. Under `CCNc1nc(Oc2ccc(=O)[nH]n2)nc(SC)n1` stands 8.57%; under `Cc1cnc(C(=O)Nc2ccc(F)cc2)cn1`, -0.2%; under `C=CCn1cc(CN2CCC(C(=O)Nc3cccc(-c4cccc(Cl)c4)c3)CC2)c(C)n1`, -71.5%. For `CCc1cccc(NC(=O)c2ccc3c(=O)n4c(nc3c2)CCCCC4)c1` the value was -76.6%; for `COCCCNC(=O)C(=O)N/N=C/c1ccc(OCC(=O)Nc2cccc(Cl)c2C)c(OC)c1`, -0.6%; for `CCn1nc(C)cc1C(=O)N1CCCC(N2CCN(c3cccc(Cl)c3)CC2)C1` (stereo not drawn), -35%. On to `CCn1c(SCc2nc(-c3ccccc3)no2)nc2ccccc21`, for which the “hERG current change (%, negative = inhibition) at 10uM” value was -24.6%.

Take `CN(C)CCn1c(=S)[nH]c2ccc(Cl)cc2c1=O`: the “hERG current change (%, negative = inhibition) at 10uM” value is reported as -21.7%.

`COc1ccc(Nc2nc(N3CCN(C)CC3)nc3ccccc23)c(OC)c1`: the “hERG current change (%, negative = inhibition) at 10uM” value is on record as -75.4%.

Consider `CCCNC(=S)N1CCN(c2nc(C)nc3sc4c(c23)CCCC4)CC1`, for which the “hERG current change (%, negative = inhibition) at 10uM” value came to -31.5%. Under `COc1ccc(-c2[nH]ncc2CN2CCN(Cc3cccs3)CC2)cc1F` stands -31.2%.

As to `COc1ccc(CNCCCSc2ncccn2)cc1OC.Cl`, the “hERG current change (%, negative = inhibition) at 10uM” value is recorded as 11.9%. With `CN1N=C(C(=O)N2CCCC(N3CCN(c4ccc(F)cc4)CC3)C2)CCC1=O` (stereo not drawn), the “hERG current change (%, negative = inhibition) at 10uM” value is reported as 2.78%. For `Cc1ccc(C(=O)Nc2cccc(C(F)(F)F)c2)cc1NC(=O)c1nccn1C` the value was 1.96%; for `COc1ccccc1NC(=O)NCC(c1ccco1)N1CCCCC1` (stereo not drawn), 14.8%; for `Cn1nc(C(=O)NC2CCCCC2)c2ccccc2c1=O`, -15.3%.

As for `CCOC(=O)c1oc2cc(O)c(CC)cc2c(=O)c1-c1cscn1`, the “hERG current change (%, negative = inhibition) at 10uM” value is 2.56%. Under `Cc1cc(NC(=O)COC(=O)[C@@H](NS(=O)(=O)c2ccccc2)C(C)C)no1` stands -7.67%. Under `c1ccc(-n2cc(CN3CCCC(CN4CCCC4)C3)c(-c3ccc4c(c3)OCO4)n2)cc1` (stereo not drawn) stands -29.2%.
